Reference: PubChem BioAssay
Values without a mark were called inactive. No rule for the calls is given here.

These molecules were tested against Pantothenate synthetase (Mycobacterium tuberculosis (strain ATCC 25618 / H37Rv)) (UniProt P9WIL5) (assay: Coupled enzyme confirmation of inhibitors against recombinant Mtb PanC (AID 375;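 also: 0% = full reaction with vehicle and 100% = no enzyme background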)). Conditions: coupled enzyme assay; at 10 µM, hits give high values.
Pantothenate synthetase (Mycobacterium tuberculosis (strain ATCC 25618 / H37Rv)), sequence (P9WIL5 whole entry, looked up): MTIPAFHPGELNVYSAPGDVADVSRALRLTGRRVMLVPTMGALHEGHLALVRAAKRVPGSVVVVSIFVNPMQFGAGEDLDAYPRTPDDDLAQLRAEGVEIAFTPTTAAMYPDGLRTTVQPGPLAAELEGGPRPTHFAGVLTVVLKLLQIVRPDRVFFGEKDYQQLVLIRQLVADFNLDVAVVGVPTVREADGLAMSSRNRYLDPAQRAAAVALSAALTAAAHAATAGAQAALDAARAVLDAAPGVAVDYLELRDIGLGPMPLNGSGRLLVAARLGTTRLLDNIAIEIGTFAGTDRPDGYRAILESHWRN

SMILES	inhibition
Cc1ccc(-c2cc(C(=O)N3CCCC3)no2)cc1	0%
CCCCOc1ccccc1C1C(C(N)=O)=C(C)Nc2nnnn21 (stereo not given)	0%
Cn1c(Cc2ccccc2)nnc1SCC(=O)N1CCOCC1	0%
Cn1c(SCc2nnc3n2CCCCC3)nc2ccccc21	0%
COC(=O)c1ccc(-c2sc3nc(N4CCOCC4)c4c(c3c2N)CCCC4)o1	0%
CSc1nc(NC(C)(C)C)nc(Oc2ccc(=O)[nH]n2)n1	0%
Cc1ccc2oc(=O)c3cnn(CC(=O)N4CCCCC4C)c3c2c1 (stereo not given)	0%
CC(=O)NC1(c2nnnn2CCOC(=O)Nc2ccc(Cl)cc2)CCCCC1	1%
CCOC(=O)Nc1ccc(OC)cc1S(=O)(=O)N1CCCCC1	0%
COC(=O)c1ccccc1NC(=O)C1CCN(S(=O)(=O)c2cc(C)ccc2OC)CC1	0%
CCCCCC(=O)N1CC2(C)CN(C(=O)CCCCC)CC(C)(C1)C2=O	0%
Cc1ccc(S(=O)(=O)C2(C(=O)Nc3cccnc3)CC2)cc1	1%
Cc1ccc(NC(=O)Cn2cccc2)cc1Cl	0%
Cc1nn(-c2ccccc2)c2[nH]c(C(F)(F)F)cc(=O)c12	1%
Cc1ccc(C(C(=O)NC2CCCCC2)N(C(=O)c2csnn2)C2CCCC2)o1 (stereo not given)	0%
CC(CC(=O)NCc1ccccc1)C1CCCO1 (stereo not given)	0%
CCNC(=O)CC1C(=O)N(c2ccc(F)cc2)C(=O)N1CCC(C)C (stereo not given)	0%
Cc1cc(C)c(S(=O)(=O)Nc2cccnc2)c(C)c1	0%
CC(n1cnnn1)C12CC3CC(CC(C3)C1)C2 (stereo not given)	8%
COCCOC(=O)/C=C1/NC(=O)CS1	0%

SMILES	inhibition
COc1ccc(-c2nnc3sc(-c4c(OC)cccc4OC)nn23)cc1	6%
Cc1nc2ccccn2c1/C(O)=C1\C(=O)C(=O)N(CCN2CCOCC2)C1c1cccs1 (stereo not given)	0%
Cc1nnc(NC(=O)CSc2nc3c(c(=O)n2C)SC(C)C3)s1 (stereo not given)	5%
Cc1nnc(SCC(=O)Nc2ccc3c(c2)OCCO3)n1CC1CCCO1 (stereo not given)	0%
COc1ccccc1CNC(=O)C1CCCN(S(=O)(=O)c2cnc[nH]2)C1 (stereo not given)	0%
O=C(CN(Cc1ccc2c(c1)OCO2)C(=O)CNS(=O)(=O)c1ccccc1)NCc1ccco1	0%
CCCOc1cccc(C2/C(=C(/O)c3ccccc3)C(=O)C(=O)N2CCN(C)C)c1 (stereo not given)	0%
CC1(C)CC(=O)C(CC2=C(O)CC(C)(C)CC2=O)=C(O)C1	4%
CCSc1nncn1/N=C/c1ccc(OC)c(OC)c1	4%
O=C(NCCN1CCOCC1)NC1(C(F)(F)F)Oc2ccc(Cl)cc2O1 (stereo not given)	0%
CCOc1ccc(CNC(=O)C2CCCN(S(C)(=O)=O)C2)cc1OC (stereo not given)	0%
COCCn1c(CN2CCN(c3cccc(Cl)c3)CC2)nc2c1c(=O)n(C)c(=O)n2C	0%
CN(C1CCS(=O)(=O)C1)S(=O)(=O)c1cccc2nsnc12 (stereo not given)	2%
COC(=O)c1ccc2c(c1)C(=O)N(C1CCCCC1)C2=O	9%
CCN(CC)c1ccc(-c2c(C#N)c(N)nc(OC)c2C#N)cc1	0%
COc1cc(NC(=O)CN(c2cc(C)cc(C)c2)S(=O)(=O)c2c(C)noc2C)cc(OC)c1	0%
CCOC(=O)c1ccc(COC(=O)c2cc3ccccc3oc2=O)o1	0%
COCCn1c(C)cc(C(=O)COC(=O)CCN2C(=O)c3ccccc3C2=O)c1C	0%
Cc1csc(OCc2ccc(C#N)cc2)n1	0%
O=C(Nc1ccc(CN2CCOCC2)cc1)c1cc2ccccn2n1	0%
